Out of some 1,100 compounds screened, about 860 (78%) were called active. Another 19% or so got no clear call; they are omitted. The call rests on the fitted dose curve; in most records, active means well fitted activation curve with a large enough effect; inconclusive means small, poorly fitted or top-dose-only effect; inactive means flat fitted curve, though single readings scatter. So high a share suggests a set chosen from earlier hits. Some of the results follow.
Test: qHTS of Nrf2 Activators: Hit Validation in Primary Assay; further: nearly all actives have a fitted effect of over 70% in size; on activation: 0% is about no effect
Details: Nrf2/ARE reporter cell assay; Potency: activation; series mostly up to 46.1 µM; activation: at the top concentration
Outline: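 AREc32 cells stably carrying an ARE-driven firefly luciferase, plated overnight, then exposed 24 h at 37 °C to compounds at several concentrations. ARE activation read as luminescence with Steady-Glo after 30 min at room temperature.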
Potency means the concentration at half of the fitted maximal effect.

| SMILES | Potency | activation |
| --- | --- | --- |
| C#CCSc1nc(-c2cccs2)ccc1C#N | 4.61 µM (active) |  |
| O=[N+]([O-])c1ccc(SCc2ccco2)cc1N1CCOCC1 | 2.31 µM (active) |  |
| Nc1ccc2c(c1)Cc1c(F)cccc1-2 | 18.4 µM (active) |  |
| O=C(/C(C=Nc1cccc(C(F)(F)F)c1)=C(/O)c1ccco1)C(F)(F)F | 11.6 µM (active) |  |
| O=[N+]([O-])c1cc2c(cc1Br)-c1ccccc1C2 | 2.31 µM (active) |  |
| O=[N+]([O-])c1ccccc1C=CC=NN=Cc1ccccc1O | 3.26 µM (active) |  |
| Cc1ccc(Cc2c(-c3ccco3)nc3c(C)cc(Br)cn23)cc1 | 20.6 µM (active) |  |
| COC(=O)C1=C(C)N(c2ccc(Br)cc2)C(=O)/C1=C\c1ccco1 | 18.4 µM (active) |  |
| c1coc(CSc2ncnc3c2oc2ccccc23)c1 | 2.91 µM (active) |  |
| COc1cc2c(cc1NC(=O)c1ccccc1F)CCCC2 | 6.51 µM (active) |  |
| N/C(=N\OC(=O)c1ccco1)c1cccc(Br)c1 | 20.6 µM (active) |  |
| Clc1ccccc1C=NNc1ccccn1 | 2.31 µM (active) |  |
| O=[N+]([O-])c1ccc(Cl)c(/C=N/n2c(-c3ccncc3)n[nH]c2=S)c1 | 11.6 µM (active) |  |
| N#Cc1c(-c2ccco2)cc(-c2ccccc2)[nH]c1=O | 1.64 µM (active) |  |
| Fc1cccc(Cc2c(-c3ccco3)nc3ccc(Br)cn23)c1 | 20.6 µM (active) |  |
| CCOC(=O)c1cnc(-c2ccccc2)nc1-c1ccccc1 | 9.2 µM (active) |  |
| S=c1[nH]nc(-c2ccco2)n1/N=C/c1cccc(Cl)c1Cl | 10.3 µM (active) |  |
| CCc1c(C)sc(NC(=O)c2ccco2)c1C#N | 7.31 µM (active) |  |
| O=C(O)c1ccc(-n2ncc(Cl)c(Cl)c2=O)cc1 | 2.91 µM (active) |  |
| CC1CN(c2sc(S(C)(=O)=O)nc2S(=O)(=O)c2ccc(Cl)cc2)CC(C)O1 (stereo unspecified) | 6.51 µM (active) |  |
| COc1cccc(/C=C2/CCC(CN(C)C)C2=O)c1 (stereo unspecified) | 3.66 µM (active) |  |
| COC(=O)c1cc2nc(-c3ccccc3)cc(C(F)(F)F)n2n1 | 6.51 µM (active) |  |

| SMILES | Potency | activation |
| --- | --- | --- |
| O=[N+]([O-])c1cc(Cl)cc(/C=N/Nc2nc3ccccc3s2)c1O |  | 16.4% (inactive) |
| O=C(N/N=C/c1ccco1)Nc1ccccc1 | 8.2 µM (active) |  |
| Cc1ccc(Cc2c(-c3ccco3)nc3c4ccccc4ccn23)cc1 | 8.2 µM (active) |  |
| O=C(c1ccc(S(=O)(=O)Cc2ccccc2Cl)c([N+](=O)[O-])c1)N1CCOCC1 | 18.4 µM (active) |  |
| O=C(N=Nc1c(O)[nH]c2ccccc12)c1ccco1 | 2.31 µM (active) |  |
| O=C(CCS(=O)(=O)c1ccccc1)Nc1nc(-c2ccccn2)cs1 | 18.4 µM (active) |  |
| O=C(Nc1ccccc1F)c1cc(-c2ccco2)nc2ccccc12 | 2.06 µM (active) |  |
| COc1ccc(N2CCCC2)c(NC(=O)c2ccc([N+](=O)[O-])o2)c1 | 6.51 µM (active) |  |
| Cc1ccccc1OCC(=O)Nc1ccccc1CO | 6.51 µM (active) |  |
| O=C(Nc1ccc2nsnc2c1)c1cccs1 | 6.51 µM (active) |  |
| O=C(Nc1c(O)c2ccccc2[nH]c1=O)c1ccco1 | 7.31 µM (active) |  |
| CC(C)Cc1cc(-c2ccco2)c(C#N)c(N)n1 | 1.3 µM (active) |  |
| CN(C)CCN(C(=O)/C=C/c1cccs1)c1nc2ccc(F)cc2s1 | 2.06 µM (active) |  |
| O=C(Nc1nc2ccc(F)cc2s1)c1ccc([N+](=O)[O-])o1 | 3.66 µM (active) |  |
| O=C(/C=C/c1ccc2c(c1)OCO2)c1ccc(O)cc1O | 14.6 µM (active) |  |
| CC(C)OC(=O)c1cn(-c2ccccc2)nc1-c1ccco1 | 6.51 µM (active) |  |
| O=C1c2cccc3cccc(c23)C(=O)N1CCCN(C(=O)c1cccs1)c1cccc(F)c1 | 2.31 µM (active) |  |
| O=C(Nc1ccc(Br)c(Cl)c1)c1ccco1 | 2.06 µM (active) |  |
| O=C(NC(=S)Nc1ccc(Cl)cn1)c1cccs1 | 2.91 µM (active) |  |
| COC(=O)c1c(NC(=O)c2ccccc2)sc(C(N)=O)c1C | 1.46 µM (active) |  |
| C/C(=N\NC(=O)CSc1nc2ccccc2s1)c1ccco1 | 5.17 µM (active) |  |
| [O-][n+]1onc2c3cc(-c4ccccc4)nnc3ccc21 | 8.2 µM (active) |  |

| SMILES | Potency | activation |
| --- | --- | --- |
| N#C/C(=C\c1ccccc1)c1ccccn1 | 13 µM (active) |  |
| Fc1ccc(-c2nc3c4ccccc4ccn3c2Cc2ccccc2C(F)(F)F)cc1 | 7.31 µM (active) |  |
| COc1cccc(NC(=O)c2cc(Cl)nnc2Cl)c1 | 18.4 µM (active) |  |
| Clc1ccc(C=Cc2ccccn2)cc1 | 5.17 µM (active) |  |
| O=C(CSc1ccc(-c2ccco2)nn1)N1CCCCC1 | 1.84 µM (active) |  |
| O=C(N/N=C/c1ccc(-c2cccc([N+](=O)[O-])c2)o1)c1cccs1 | 2.06 µM (active) |  |
| Cc1ccc(C(=O)/C=C/c2ccc(-c3ccccc3[N+](=O)[O-])o2)cc1 | 2.06 µM (active) |  |
| Clc1cc(-c2ccccc2)nc(-c2ccccc2)n1 | 5.8 µM (active) |  |
| CC(=O)c1ccccc1NC(=O)COC(=O)/C=C/c1ccc(C)o1 | 3.66 µM (active) |  |
| COC(=O)c1cc2c(s1)-c1cc(F)ccc1OC2 | 9.2 µM (active) |  |
| COc1ccc(-c2cc3ccccc3c(=O)o2)cc1 | 4.61 µM (active) |  |
| N#CC1=C(N)Oc2c(ccc3ccccc23)C1c1ccsc1 (stereo unspecified) |  | 23.4% (inactive) |
| CSc1nnc(-c2ccco2)c(-c2ccco2)n1 | 11.6 µM (active) |  |
| O=C(Nc1ccc2c(c1)C(=O)NC2=O)c1ccccc1 | 20.6 µM (active) |  |
| COc1ccc(Cl)cc1NC(=O)c1ccco1 | 4.61 µM (active) |  |
| Cc1cc(C)c2c(N)c(C(=O)c3ccc(Br)cc3)oc2n1 | 4.11 µM (active) |  |
| Nc1nc(-c2ccccc2)cc(-c2ccccc2O)n1 | 4.11 µM (active) |  |
| CCn1c(/C=C/c2ccccc2F)nc2ccccc2c1=O | 2.31 µM (active) |  |
| O=c1c2ccccc2oc2ccc(-c3ccc4cc[nH]c4c3)cc12 | 3.66 µM (active) |  |
| CCCC(=O)Nc1sc(C)c(C)c1C#N | 14.6 µM (active) |  |
| CCCc1nc([N+](=O)[O-])c(S(=O)(=O)c2ccccc2)n1CC(C)C | 3.26 µM (active) |  |
| Cc1cc(C)c(C#N)c(SCC(=O)c2ccccc2)n1 | 14.6 µM (active) |  |

| SMILES | Potency | activation |
| --- | --- | --- |
| COC(=O)c1sc(NC(=O)c2ccco2)nc1C | 10.3 µM (active) |  |
| COc1ccccc1C(=O)NCc1nc2cccnc2n1Cc1ccc(F)cc1 | 2.91 µM (active) |  |
| O=c1oc(CCCO)cc2ccc(C#Cc3ccsc3)cc12 | 2.31 µM (active) |  |
| O=C(NCC1CCCO1)c1ccc([N+](=O)[O-])o1 (stereo unspecified) | 23.1 µM (active) |  |
| O=C(Nc1nnc(-c2ccccc2F)s1)Nc1ccccc1F | 1.84 µM (active) |  |
| Cc1ccc2nc(N(CCN(C)C)C(=O)/C=C/c3cccs3)sc2c1 | 4.61 µM (active) |  |
| Cc1cc(NC(=S)NC(=O)c2ccco2)c2ccccc2n1 | 2.59 µM (active) |  |
| CS(=O)(=O)c1nc(S(=O)(=O)c2ccc(Cl)cc2)c(N2CCC3(CC2)OCCO3)s1 | 9.2 µM (active) |  |
| Nc1nc(/C=C/c2ccc(F)cc2)nc(-c2ccccc2O)n1 | 2.59 µM (active) |  |
| NC(=O)N/N=C/c1ccccc1OC(=O)c1ccccc1Br | 3.26 µM (active) |  |
| S=c1[nH]nc(-c2ccccc2)n1/N=C/C=C/c1ccco1 |  | 29.9% (inactive) |
| CCCN(C(=O)c1ccco1)c1nnc(-c2ccccc2C)s1 | 8.2 µM (active) |  |
| O=C(N/N=C\c1ccco1)Nc1cccc(Cl)c1 | 2.31 µM (active) |  |
| Clc1ccc2nc(-c3ccco3)c(Cc3ccccc3)n2c1 | 23.1 µM (active) |  |
| Cc1sc2ncnc(SCc3ccco3)c2c1C | 2.91 µM (active) |  |
| S=c1[nH]nc(-c2ccco2)n1/N=C/C(Cl)=C/c1ccccc1 | 23.1 µM (active) |  |
| O=C1N/C(=N\N=C\c2ccco2)SC1Cc1ccc(F)cc1 (stereo unspecified) | 0.731 µM (active) |  |
| Cn1c(=O)c2nc(-c3ccccc3)oc2c2ccccc21 | 1.84 µM (active) |  |
| Clc1cccc(Cc2c(-c3ccccc3)nc3c4ccccc4ccn23)c1 | 11.6 µM (active) |  |
| c1ccc2c(-c3nc4ncccc4o3)cccc2c1 | 6.51 µM (active) |  |
| c1ccc(-c2ccc3c(c2)NC(C2Nc4cc(-c5ccccc5)ccc4O2)O3)cc1 (stereo unspecified) |  | 3.34% (inactive) |
| O=C(NNC(=O)c1sccc1-n1cccc1)c1cccc(Cl)c1 | 2.59 µM (active) |  |

| SMILES | Potency | activation |
| --- | --- | --- |
| CC1Oc2ccccc2OC1C(=O)Nc1ccccn1 (stereo unspecified) | 2.91 µM (active) |  |
| CCNc1ccc(-c2nc(-c3ccco3)no2)cc1[N+](=O)[O-] | 1.46 µM (active) |  |
| COC(=O)c1sccc1NC(=O)c1ccc(Br)o1 | 9.2 µM (active) |  |
| O=C(Nc1cc(Cl)ccc1-n1cncn1)c1ccco1 | 10.3 µM (active) |  |
| O=C1c2ccccc2C(=O)c2c(Nc3ccc(CCO)cc3)ccc(O)c21 | 2.31 µM (active) |  |
| CC(C)c1ccc(NC(=O)c2cc(Br)ccc2Br)cc1 | 5.8 µM (active) |  |
| Cc1nc2nc(-c3ccccc3)nn2c(C)c1Cl | 4.11 µM (active) |  |
| O=C(/C=C/c1ccco1)Nc1ccc2nn(-c3ccccc3)nc2c1 | 7.31 µM (active) |  |
| COc1ccc(Cl)cc1C(=O)O/N=C(\N)c1ccncc1 | 6.51 µM (active) |  |
| CCOC(=O)c1ccccc1N/C=C/C(=O)c1ccccc1 | 3.26 µM (active) |  |
| CS/C(=C\C(=O)c1ccco1)Nc1ccccc1Cl | 4.61 µM (active) |  |
| Nc1nccc(/C=C/c2c(F)cccc2Cl)n1 | 9.2 µM (active) |  |
| Cc1ccc(O)c(NC(=O)c2cccc(NC(=O)c3ccco3)c2)c1 | 2.59 µM (active) |  |
| O=C(COc1cccnc1[N+](=O)[O-])Nc1cccc2ccccc12 | 16.4 µM (active) |  |
| Cc1ccc(N=C/C(C(=O)C(F)(F)F)=C(\O)c2ccco2)cc1Cl | 7.31 µM (active) |  |
| N#Cc1ccccc1N/C=C/C(=O)c1ccc(Cl)cc1 | 2.31 µM (active) |  |
| COC(=O)c1sccc1NC(=O)c1cccc(Cl)c1 | 20.6 µM (active) |  |
| COCCNC(=O)c1ccc(-n2c(-c3ccccc3)cc3c2CCC(C)C3)cc1 (stereo unspecified) | 16.4 µM (active) |  |

Reference: PubChem BioAssay AID651593 (National Center for Advancing Translational Sciences (NCATS), 2012)
